Source: PubChem (The Scripps Research Institute Molecular Screening Center)
Only some compounds are listed: those with a hit (about 3.4% of all), similar ones and a draw of the others.
GPR151 activ = human GPR151 activation; AID 1508602; PathHunter beta-arrestin GPR151 cells, luminescence; activation, % at 11.2 µM; 1% of 650,000 active; in the data active = activation above about 4.9%;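 note: 0% = median of compound wells and 100% = cells with positive control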
TEAD-YAP block = TEAD-YAP interaction inhibition; 1.4% of 640,000 active; HEK-TIYL cells, TEAD-Gal4/YAP UAS-luciferase luminescence; inhibition, % at 9.12 µM; AID 1259422; in the data active = inhibition above about 32%;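 note: 0% = median of test compound wells and 100% = reference inhibitor wells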
MITF inh = blocks human microphthalmia-associated transcription factor | O75030 | AlphaScreen MITF homodimerization, bead proximity signal | 0.91% of 650,000 active | inhibition, % at 2.6 µM; in the data active = inhibition above about 50%;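 note: 0% = vehicle wells with protein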
FBW7 act = activators of human E3 ligase FBW7. Q969H0. AlphaScreen FBW7–phospho-cyclin E peptide binding, activator screen. normalized activity (activation), % at 26.1 µM. 0.13% of 650,000 active; in the data active = normalized activity above about 1.9%;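 note: purified mutant Fbw7 with reduced substrate affinity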
MITF confirm = human MITF inhibition, confirmation; AlphaScreen MITF homodimerization, biotin/His-MITF beads; shares compounds with MITF inh; inhibition, % at 2.6 µM; 16% of 4,700 active;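 active = inhibition above a cutoff derived from the DMSO control wells, cut at about 28% in these data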;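 note: 0% = MITF dimer wells with DMSO only; inhibitors lower the bead chemiluminescence by keeping MITF from dimerizing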
AlphaScreen intf2 = counter-screen: compounds optically interfering with AlphaScreen; shares compounds with MITF inh; LysRS AlphaScreen counterscreen, signal interference, triplicate; inhibition, % at 2.6 µM; 7.6% of 4,700 active;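 active = inhibition above a cutoff derived from the DMSO control wells, cut at about 30% in these data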
* = called active by the depositor; . = no result given.

SMILES	GPR151 activ	TEAD-YAP block	MITF inh	FBW7 act	MITF confirm	AlphaScreen intf2
Fc1cccc(CN2CCN(Cc3cccnc3)CC2)c1	1.3	-1.0	84.7*	0.1	10.1	15.7
O=[N+]([O-])c1cccc(CN2CCN(C3CC4CCC3C4)CC2)c1 (centres undefined)	1.4	4.3	56.7*	-0.1	26.8	16.9
Cc1ccc(C)c(Nc2nc(-c3ccccc3O)nc3ccccc23)c1	0.3	0.1	-6.7	-0.1	.	.
COc1ccc2c(c1)CC(C(=O)Nc1ccc(-c3cn[nH]c3)cc1N1CCC(N(C)C)C1)CO2 (centres undefined)	1.4	1.9	0.2	-0.6	.	.
COc1ccc(NC(=O)N2CCCC2)cc1OC	0.6	5.0	10.2	0.1	.	.
CCCCC1CN(CCC(=O)NCCCOCC)Cc2ccccc2O1 (centres undefined)	0.1	-4.0	-0.2	-0.1	.	.
Cc1ccc(CCC(=O)Nc2ccc(Cl)cc2Cl)o1	0.6	-8.8	13.9	0.0	.	.
COc1ccc(OC)c(CN2CCN(C/C=C/c3ccccc3)CC2)c1	3.4	5.1	80.5*	0.0	4.1	17.9
CCC1CCc2c(sc(NC(=O)c3sc4cc(C)ccc4c3Cl)c2C#N)C1 (centres undefined)	-0.9	6.1	20.3	0.2	.	.
COc1ccc(NC(=O)c2cc(-c3cccc(O)c3)on2)cc1	0.0	-35.9	5.5	0.1	.	.
CCOc1cc(CN2CCN(Cc3ccc4c(c3)OCO4)CC2)ccc1OC	3.1	3.0	31.0	-0.1	.	.
CSc1nsc(N/N=C(\C)c2ccc(F)cc2)c1C#N	-2.1	-14.0	-11.6	-0.1	.	.
c1ccc2c(CN3CCN(Cc4c[nH]c5ccccc45)CC3)cccc2c1	0.6	17.5	74.5*	0.0	-7.1	7.4
Cc1ccc(NC(=O)C(Cc2c[nH]c3ccccc23)NC(=O)OC(C)(C)C)cc1 (centres undefined)	-0.2	6.6	62.5*	0.1	1.5	12.1
Cc1ccc(C(C)CCN2CCC3(CCC(CNC(=O)c4ccccc4)O3)CC2)o1 (centres undefined)	0.7	2.4	14.8	0.1	.	.
CCCCNCCOCCOc1ccc(Br)cc1C	0.7	-0.1	72.4*	-0.2	2.2	8.5
COc1ccc(C2C(C#N)=C(N)Oc3ccc4ccccc4c32)cc1OC (centres undefined)	1.6	-7.9	-1.4	-0.1	.	.
C(=N\Nc1nnnn1-c1cccc2ccccc12)/c1ccncc1	0.5	0.9	-2.1	0.0	.	.
Cc1cc(S(=O)(=O)NC2CCCCC2)ccc1OCC(=O)NC(C)C	1.1	8.0	-8.6	0.1	.	.
CSc1cccc(NC(=O)c2cc(=O)c(OCc3ccc(F)cc3)c[nH]2)c1	-1.1	-2.6	-4.8	-0.1	.	.
Cc1ccc(Cn2nnc3c(=O)[nH]c(C4CCN(C(=O)C(F)(F)F)CC4)nc32)cc1	-0.1	0.6	75.5*	0.5	4.6	13.9
CCCCC[C@H](O)/C=C/[C@H]1C(=O)C[C@H](O)[C@@H]1C/C=C\CCCC(=O)O	1.3	.	13.1	.	.	.
CCOC(=O)C(=O)Nc1sc(C(=O)N2CCOCC2)c(C)c1C#N	0.8	-1.9	71.4*	0.5	-5.9	-1.8
CN1CCN(CC(=O)Nc2ccc(C(F)(F)F)cc2)CC1	-0.2	-2.8	66.5*	0.1	7.8	15.0
CN(c1cccc(NS(=O)(=O)c2ccc3ccccc3c2)c1)S(C)(=O)=O	-0.4	5.1	-0.3	-0.1	.	.
SMILES	GPR151 activ	TEAD-YAP block	MITF inh	FBW7 act	MITF confirm	AlphaScreen intf2
Cc1ccc(-c2noc(C3CCCN(S(=O)(=O)c4ccc5ccccc5c4)C3)n2)o1 (centres undefined)	1.0	-2.0	-3.0	-0.3	.	.
COc1cccc(-c2csc(/C(C#N)=C/Nc3ccc(C(N)=O)cc3)n2)c1	1.1	1.8	12.2	0.0	.	.
NS(=O)(=O)c1ccc(N=Cc2ccc(OC(=O)c3ccccn3)cc2)cc1	-1.6	-10.1	55.3*	-0.2	17.1	44.9*
COc1ccc(C(=O)NC2(Cc3ccccc3F)N=C3C=C(C)C=CN3C2=O)cc1 (centres undefined)	0.1	-3.8	-1.6	-0.1	.	.
COc1ccc(C(=O)N2CCN(Cc3ccc4ccccc4c3)CC2)cc1OC	0.5	38.3*	69.9*	0.0	12.4	21.7
FC(F)(F)c1ccccc1CN1CCN(C2CCCCC2)CC1	-1.4	6.9	68.9*	-0.2	15.8	18.0
O=S(=O)(C1CC1)N1CCN(c2ccc(-c3ccccn3)nn2)CC1	-8.8	59.0*	121.5*	-1.6	108.1*	100.4*
CCN1CCN(CC(=O)Nc2ccc(N3CCCCC3)cc2)CC1	0.5	-1.1	81.0*	-0.1	-7.6	-3.0
